Screening results (PubChem BioAssay)
The list is not random: actives were taken first. Their share in the collection is about 7.1%.
IL1B secr inh = inhibitors of inflammasome signaling (IL-1 beta secretion) | 4.7% of 360,000 active | THP-1 LPS/ATP IL-1B secretion, AlphaLISA, 16 h; stronger effect = lower value | activity change, % at 57.5 µM | AID 743279; in the data active means activity change below about -50%; inconclusive means mostly about -30% to -49%; further: on the % scale 0 is the no-effect control and ±100 the full control effect
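Secreted IL-1B measured by AlphaLISA bead assay after 16 h compound exposure of THP-1 cells; compounds (final up to 57.5 uM) added 1 h before LPS (250 ng/mL) and ATP (1.25 mM) stimulation; lower signal means less secretion.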
SW480 rereplic = inducers of DNA re-replication in SW480 colon cancer cells; SW480 DNA re-replication, Hoechst DNA content imaging, 48 h; Potency, µM (series often up to 46.1 µM), inactives show at the highest dose re-replication activation, actives largely listed as activators; 1.8% of 340,000 active; AID 624297; further: potency means the concentration at half of the fitted maximal effect; % of control where 0% means no effect; nearly all actives have a fitted effect of over 55% in size
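Hoechst fluorescence of nuclei (405 nm excitation, 500-530 nm emission) measured by plate-scanning imager after 48 hr compound exposure at 37 C; re-replication scored as increased number of nuclei with elevated intensity.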
MCF10A rerep = inducers of DNA re-replication in MCF 10A breast cells; MCF 10A DNA re-replication, Hoechst nuclear intensity, 48 h; Potency, µM (highest dose often 46.1 µM), for inactives: at the top dose activity, positive = re-replication, actives largely listed as activators; 2.9% of 350,000 active; further: potency means the concentration at half of the fitted maximal effect; % of control where 0% means no effect; nearly all actives have a fitted effect of over 50% in size
PINK1 modulator = modulators of PINK1 expression; PINK1 immunofluorescence, high-content cytometry, 24 h; Potency, µM (highest dose often 76.6 µM), without a hit: top-dose activation (PINK1 increase), usual class: activators; 0.2% of 410,000 active; active means well fitted activation curve with a large enough effect; inconclusive means small, poorly fitted or top-dose-only effect; cell line not stated here; further: potency means the concentration at half of the fitted maximal effect; % of control where 0% means no effect; nearly all actives have a fitted effect of over 65% in size
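Compound titrations (5 concentrations, 24 h) on a stable cell line; DMSO and CCCP controls. Endpoint: fixed-cell PINK1 immunofluorescence with mitochondrial, cell and nuclear markers, scanned by microplate cytometer.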
ATXN2 expr inh = reduces ATXN2 reporter expression in HEK-293 cells | 0.72% of 360,000 active | AID 1745845 | HEK-293 ATXN2-luciferase reporter, luminescence, 24 h | Potency, µM (titrated, usually from 57 µM), for the others: top-dose activity change, negative = inhibition, hits mostly inhibitors; further: potency means the concentration at half of the fitted maximal effect; on the % scale 0 is the no-effect control and ±100 the full control effect; nearly all actives have a fitted effect of over 55% in size
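ATXN2-luciferase reporter cells (luciferase flanked by upstream and downstream ATXN2 gene portions) were treated 24 h at 37 °C with compounds at up to 57 uM. SteadyGlo luminescence gave expression; GF-AFC fluorescence gave viability.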
S2 tox = cell viability loss in ATXN counter-screen. S2 cells (HEK-293 line with an ATXN2-luciferase reporter) viability, CellTiter-Fluor protease fluorescence, 24 h. Potency, µM (titrated, usually from 56.7 µM), most hits filed as cytotoxic. 0.49% of 400,000 active. AID 651635; further: potency means the concentration at half of the fitted maximal effect; nearly all actives have a fitted effect of over 40% in size
* marks the source's active call; other numbers are inactive results; i = inactive; ? = inconclusive; . = not tested or not shown; [ ] = remark or other dose. Unless noted, the call rests on the fitted dose curve; in most records, active means well fitted curve in the direction sought with a large enough effect; inconclusive means small, poorly fitted or top-dose-only effect, or another doubt; inactive means no such curve, though single readings can be large; an effect the other way counts as inactive or inconclusive.

SMILES	IL1B secr inh	SW480 rereplic	MCF10A rerep	PINK1 modulator	ATXN2 expr inh	S2 tox
O=C(Cc1ccccc1Cl)NNC(=O)Nc1ccccc1	9.6	29.1µM*	0.4%	-1.9%	10.2%	?
NC(=O)c1nsc(C(=O)N(c2cccc(F)c2)C(C(=O)NC2CCCC2)c2ccc(O)cc2)c1N (configuration not stated)	5.8	6.1%	-3.6%	14.0%	4.0%	i
CCN(CC)CC(C)(C)C(=O)/C=C/c1ccc(/C=C/C(=O)C(C)(C)CN(CC)CC)cc1	-2.7	?	76.4%	0.9%	3.98µM*	5.62µM*
COc1ccccc1C(=O)Nc1ccc2nc(SCC(=O)N3CCCC3)sc2c1	.	.	.	1.5%	.	.
O=C(CSc1nc2cc(C(=O)NC3CCCC3)ccc2c(=O)n1CC1CCCO1)c1ccc(F)cc1 (configuration not stated)	.	.	.	1.4%	6.0%	i
CCCCOC(=O)CSc1nc2c(cc1C#N)C(=O)CC(C)(C)C2	-15.0	-4.2%	14.6%	1.8%	23.4%	i
CCOC(=O)CSC1=NC(=O)/C(=C\c2ccc(OC(C)=O)cc2)S1	-61.6*	?	2.59µM*	?	?	.
CC(=O)OC1[C@H](Oc2c(O)c(C)c3c4c2[C@@H](C)CC[C@@H]4[C@@H](C)C[C@@H]3C=C(C)C)OC[C@@H](O)[C@@H]1O (some centres not stated)	-3.4	-8.7%	?	6.7%	3.2%	i
CC(CNC(=O)Cc1ccc(NC(=O)N2CCSc3ncccc32)cc1)c1ccccc1 (configuration not stated)	.	.	.	-1.0%	.	.
CCOc1ccc(-c2cc(CCCC(=O)Nc3cccc(OC)c3)no2)cc1	34.8	?	?	7.0%	8.91µM*	i
Cc1ccc(-n2cc(CN(C)Cc3nccn3C)c(-c3ccc(F)cc3)n2)cc1	-139.4*	-1.5%	?	5.1%	-18.3%	i
Oc1c(C(Nc2nc3ccccc3s2)c2ccco2)ccc2cccnc12 (configuration not stated)	-99.2*	?	?	-2.0%	?	?
O=C1NC(=S)N/C1=C\c1ccc(N2CCOCC2)cc1	-8.3	18.4µM*	?	4.1%	.	i
CCOC(=O)C1CCN(C(=O)CSc2c3c(nc4ccccc24)CCC3)CC1	-130.0*	0.0%	1.6%	1.4%	.	i
CC(=O)Nc1nc2ccccc2n1Cc1ccc(Cl)cc1	46.1	?	2.7%	2.1%	17.8µM*	25.1µM*
O=C(CCCN1C(=O)/C(=C\c2ccccc2)SC1=S)Nc1ccc(O)cc1	-104.9*	?	?	-1.2%	17.6%[11.3 µM]	i
COC(=O)C(CC(C)C)N(Cc1cc(OC)cc(OC)c1)S(=O)(=O)c1ccccc1Br (configuration not stated)	17.0	20.6µM*	19.2%	0.9%	-2.9%	i
CC(=O)N1CCC[C@H]1C(=O)NCC1Cc2cc(F)cc(-c3ccc(F)c(C)c3)c2O1 (some centres not stated)	.	.	.	-0.7%	.	i
COc1cccc2cc(C(=O)N3CC(C)OC(C)C3)c(=O)oc12 (configuration not stated)	-12.7	-19.3%	11.8%	-0.8%	-18.8%	i
CCCc1cc(=O)n2c(C(=O)Nc3ccc(OCC)cc3)c(C(=O)Nc3ccc(C)cc3)sc2n1	.	.	.	-0.9%	-2.2%	i
CCc1c(C)sc(NC(=O)CN2CCN(C(=O)c3ccco3)CC2)c1C(=O)OC	-78.7*	-3.1%	14.7%	4.0%	-30.6%	i
O=C(Nc1cccnc1)C1(F)C(F)(F)C(F)(F)C(F)(F)C(F)(F)C1(F)F	-67.3*	-4.2%	14.4%	-0.5%	-3.4%	i
CCN(CCCN(C)C)c1ccc(/C=C/c2ccnc3ccccc23)cc1	.	.	.	1.1%	.	.
Cc1ccc(Cl)cc1NS(=O)(=O)c1ccc2oc(=O)c3ncn(C)c3c2c1	.	.	.	1.3%	.	.
Cc1cccc(NC(=O)c2sc3nc(-c4cc5ccc(O)cc5oc4=O)[nH]c(=O)c3c2C)c1	.	.	.	5.7%	.	.
SMILES	IL1B secr inh	SW480 rereplic	MCF10A rerep	PINK1 modulator	ATXN2 expr inh	S2 tox
Cc1ccc(NC(=S)NNC(=S)Nc2ccc(C)cc2)cc1	-1.2	-5.1%	25.0%	9.6%	-17.3%	?
CC(C)(C)NC(=O)COc1ccc(CNCc2ccccn2)cc1	-8.7	-2.0%	16.4µM*	-0.8%	-7.3%	i
CN(C(=O)CSc1nc2ccc(NC(=O)COc3ccc(F)cc3)cc2s1)c1ccccc1	.	.	.	3.4%	.	.
CCOC(=O)c1c[nH]c2ccc([N+](=O)[O-])cc12	-22.5	3.3%	6.0%	6.7%	0.0%	i
O=C(/C=C\c1ccccc1OC(=O)c1ccccc1F)c1cc2ccccc2o1	-104.0*	4.8%	?	-3.9%	55.2%	i
CC1CCc2c(C(=O)NCC3CCCO3)csc2C1 (configuration not stated)	-12.9	-1.1%	1.4%	0.7%[38.3 µM]	30.2%	i
COc1ccccc1NC(=O)c1cc2ccc(O)cc2o/c1=N\O	-63.2*	?	?	-1.6%	19.0%	i
Cc1ccc(Cl)cc1-n1c(=O)c2sc3ccccc3c2n(CC(=O)NC2CCCCC2)c1=O	.	.	.	3.2%	-7.2%	?
CN(C)c1ccc(C(O)Cc2nc3ccccc3n2C)cc1 (configuration not stated)	-54.3*	-2.1%	7.8%	1.1%	32.7%	i
CCN(Cc1ccncc1)Cc1ccc2c(c1)CN(C(=O)c1cccc(-n3nc(C)cc3C)c1)CCO2	.	.	.	-0.2%	.	i
COc1ccc(CNc2ccc3c(c2)ncn3C)cc1OC	34.1	10.3µM*	24.5%	11.8%	-0.7%	i
COc1cccc(CC2(CO)CCCN(Cc3cn(C)c4ccccc34)C2)c1 (configuration not stated)	-12.0	-76.1%	?	3.9%	.	i
O=C(CCc1ccccc1)NNC(=O)Nc1ccc(Cl)cc1	-1.3	1.3%	-6.6%	1.6%	-28.1%	i
COc1ccc(S(=O)(=O)N2CCOC23CCN(S(=O)(=O)c2ccccc2)CC3)cc1	10.9	7.31µM*	6.0%	-1.4%	-1.7%	i
CCOc1ccc(C(=O)Nc2ccc(NC(=O)c3ccccc3)cc2)cc1Br	14.1	-38.4%	0.6%	2.9%	-56.8%	?
O=C(NCCc1csc(-c2ccc(F)cc2)n1)c1cccc(F)c1	.	.	.	0.0%	28.2µM*	?
N=c1c2c(-c3ccccc3)c(-c3ccccc3)n(Cc3ccco3)c2ncn1CCN1CCOCC1	-81.2*	27.3%	?	-3.3%[38.3 µM]	?	?
Cc1ccc(-n2nnnc2Sc2nc([N+](=O)[O-])nn2C)cc1	-56.9*	16.4µM*	?	-0.2%	-7.5%	i
C#CCNC(=O)C1CCN(c2ccc(S(=O)(=O)N3CCOCC3)cc2Cl)CC1	10.1	9.3%	3.4%	10.2%	-9.9%	i
CCN=C1NN=C(c2cc(C)n(Cc3ccco3)c2C)CS1	3.9	.	9.3%	5.4%	?	i
